An excerpt weighted towards active compounds, which were near 0.83% of everything screened.
NCOA1 inh = human NCOA1 inhibition; hit rate 0.12% among 360,000; HEK293 GAL4-SRC1 luciferase reporter, luminescence; Q15788; inhibition, % at 3.6 µM;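 active = inhibition above the campaign mean plus 3 SD, with each screening campaign given its own cutoff, cut at about 60% in these data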
NCOA2 inhibitor = inhibits human steroid receptor coactivator 2; hit rate 0.17% among 370,000; inhibition, % at 9 µM; HEK293 GAL4-SRC2 luciferase reporter, luminescence; AID 651957; Q15596;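 active = inhibition above the mean inhibition of all tested compounds plus 3 SD, set per campaign, cut at about 52% in these data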
NCOA3 inh = human NCOA3 inhibition. hit rate 0.17% among 360,000. inhibition, % at 3.6 µM. HEK293 GAL4-SRC3 luciferase reporter, luminescence. Q9Y6Q9;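 active = inhibition above a per-campaign cutoff, the mean of all compounds plus 3 SD, cut at about 60% in these data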;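 note: higher means less SRC3-driven luciferase light from the GAL4 reporter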
Gli-Sufu block = blocks Gli-Sufu signaling in a luciferase reporter; Sufu-KO-LIGHT fibroblasts, Gli luciferase reporter luminescence; inhibition, % at 5 µM; hit rate 0.74% among 340,000;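 active = inhibition above about 55%, limit read from the data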
LRH-1 inv ag = inverse agonists of human LRH-1 (NR5A2); O00482; HEK293T StAR-luciferase reporter, LRH-1 transfected, 24 h; inhibition, % at 3.6 µM; hit rate 0.13% among 360,000;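 active = inhibition above the mean inhibition of all tested compounds plus 3 SD, cut at about 73% in these data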
A number is an active result; – = inactive; · = no result shown.

SMILES	NCOA1 inh	NCOA2 inhibitor	NCOA3 inh	Gli-Sufu block	LRH-1 inv ag
CCCc1sc(N/N=C/c2ccccn2)nc1-c1ccc(F)cc1	–	·	–	59.7	–
CCCNC(=O)CSCc1nc(-c2ccc(SC)cc2)oc1C	–	–	–	–	–
Cc1onc(-c2ccccc2)c1C(=O)NC(=S)NNC(=O)c1ccc(O)cc1O	64.0	–	72.6	–	88.8
COc1cc2c(cc1OC)C1C(C(=O)Nc3ccccc3N3CCN(C)CC3)c3ccccc3C(=O)N1CC2 (stereo not drawn)	–	–	–	–	–
O=S1(=O)CC2c3ccccc3CN2CN1Cc1ccccc1 (stereo not drawn)	·	–	·	·	·
Cc1ccc(C)c(N=Nc2ccc(O)c3ncccc23)c1	–	–	–	66.9	–
CC(C)(C)c1ccc(/C=N/Nc2ccc(C(=O)O)cc2)cc1	–	–	64.1	–	–
NS(=O)(=O)c1ccc(N=Nc2ccc(O)c3ncccc23)cc1	–	–	–	–	–
COc1ccc(-n2c(C)c([N+](=O)[O-])c3ccc(O)c(CN(C)C)c32)cc1	69.2	53.9	–	–	–
COc1cc(NC(=O)COc2cc(O)c3c(c2)OC(C)(C)CC3=O)cc(OC)c1OC	–	–	–	69.5	–
O=C1/C(=C2\C(=O)N(Cc3ccc(F)cc3)c3ccccc32)SC(=S)N1CCS(=O)(=O)O	–	–	–	–	–
Cc1cccc(-n2c(CNC(=O)c3ccccc3)nnc2SCC(=O)Nc2nccs2)c1	–	–	–	–	85.2
COc1ccccc1N1CCN(Cc2ccc(O)c3ncccc23)CC1	–	–	–	76.4	–
Cc1ccc(-n2ncc3c(N4CCCC4)ncnc32)c(C)c1	–	–	–	–	–
CCCCOC(=O)C1=C(C)NC(=O)NC1c1cccc([N+](=O)[O-])c1 (stereo not drawn)	–	–	–	–	–
Cc1c(/C(O)=C2/C(=O)C(=O)N(Cc3cccnc3)C2c2ccccn2)cnn1-c1ccccc1 (stereo not drawn)	70	77	76	–	–
O=C(Nc1c(-c2ccc(C(F)(F)F)cc2)nc2ncccn12)C1CC1	·	–	·	·	·
COc1ccc(C2C(O)C(c3c[nH]c4ccccc34)=NN2C(=O)CCl)cc1 (stereo not drawn)	–	72.7	–	85.8	–
CCCCc1c(CCC)c(=N)c2ccccc2n1C	–	–	–	75.9	–
COc1cc(-c2c(C#N)c(N)nc3c2CCCC3)ccc1O	–	–	–	–	–
Cc1cccc(N=Nc2ccc(O)c3ncccc23)c1	–	–	–	–	–
COc1ccccc1Nc1nc(N)nc(CCl)n1	–	–	–	–	–
C=CCOC/C=C/C#CCN(Cc1ccc(OC)cc1OC)C(=O)Nc1ccccc1	·	–	·	·	·
Nc1c(Cl)ncnc1N/N=C/c1ccnc2ccccc12	–	–	–	–	–
O=c1[nH]c(=O)n([C@H]2C[C@H](O)[C@@H](CO)O2)cc1C(F)(F)F	77.0	–	64.6	–	–
SMILES	NCOA1 inh	NCOA2 inhibitor	NCOA3 inh	Gli-Sufu block	LRH-1 inv ag
CCOC(=O)Cc1nc(N2CCCN(C(C)=O)CC2)c2c(C)c(C(=O)OCC)sc2n1	·	–	·	·	·
O=Cc1ccc(O)c2ncccc12	–	·	–	64.2	–
C(=Cc1cccnc1)c1ccncc1	–	–	–	–	–
O=C(CSc1nnc(-c2cccs2)n1Cc1ccco1)Nc1ccc(OCc2ccccc2)cc1	·	–	·	·	·
COC(=O)[C@]12C[C@H](CC(=O)NCc3cccs3)C(=O)N(Cc3ccc4c(c3)OCO4)C1=C[C@H](C(C)C)O[C@@H]2C1CC1	·	–	·	·	·
COc1ccc(C(C(=O)NC2CCCC2)n2c(CSCCOc3ccccc3)nc3ccccc32)cc1 (stereo not drawn)	·	79.0	·	·	–
Cc1cccc(Nc2nc(N)nc(CCl)n2)c1C	–	–	–	81.2	–
O=C(c1ccc(=O)[nH]n1)N1CCN(S(=O)(=O)c2cccc(F)c2)CC1	–	–	–	–	–
COC(=O)C[C@H]1CC[C@H]2[C@H](COc3ccc(NS(=O)(=O)c4ccccc4C)cc3C(=O)N2C)O1	·	–	·	·	·
c1coc(-c2ccc3nncn3c2)c1	–	–	–	·	–
Cc1ccc(Nc2nc(N)nc(CCl)n2)c(C)c1	–	–	–	67.6	–
Clc1ccc(OCCN2CCN(c3ncnc4sccc34)CC2)cc1	–	–	–	81.3	–
Cc1ccccc1NC(=O)c1cccc2c1-c1ccccc1C2=O	·	–	·	·	·
Cc1ccc2c(C)nc(Nc3nc(CSc4nc5ccccc5[nH]4)cc(=O)[nH]3)nc2c1	–	–	65.4	–	–
c1ccc(CNc2nc(-c3ccccn3)nc3ccccc23)cc1	–	–	–	–	–
Cc1cccc(-c2sc(Nc3ccccc3)n[n+]2-c2ccc(F)cc2)c1	–	–	–	–	–
O=C1C(=O)c2cccnc2-c2ncccc21	89.0	94.0	91.1	·	104.0
O=C(CCCC(=O)c1ccc(O)cc1)c1ccc(O)cc1	–	–	–	–	–
Cc1cc(C(=O)N/N=C/c2c(CO)cnc(C)c2O)c2ccccc2n1	–	–	–	–	–
CSc1nc(O)c(/C=C2\C=Nc3ccccc32)[nH]1	–	–	–	–	–
Cc1ccc(NC(=O)Nn2cnnc2)cc1Cl	–	–	–	–	–
CN(C)c1ccc(/C=C/c2cc[n+](C)cc2)cc1	–	–	–	69.7	–
CCOC(=O)c1c(C)nn(-c2ccc(NC(=O)c3cccs3)cc2)c1C	–	–	–	–	–
CC(=O)n1cc(N(C(=O)CCl)c2ccc(C)cc2)c2ccccc21	–	60.5	–	–	–
CC(NNC(=S)N1CCN(c2ccccn2)CC1)c1nccc2ccccc12 (stereo not drawn)	–	–	–	93.0	–
SMILES	NCOA1 inh	NCOA2 inhibitor	NCOA3 inh	Gli-Sufu block	LRH-1 inv ag
CCc1nc(SCC(=O)Nc2nnc(CC)s2)c2c(=O)n(C)c(=O)n(C)c2n1	–	–	–	–	–
CCOC(=O)c1c(C)nn(-c2ccc(NC(=O)/C=C/C(=O)O)cc2)c1C	–	60.9	–	–	–
CCN(CC)c1nc(C=Cc2ccc(N(C)C)cc2)c2nccnc2n1	–	66.3	–	·	–
Cc1cc(C)cc(C(=O)OCCN(C)C2CN(Cc3cn(Cc4ccc([N+](=O)[O-])cc4)nn3)S(=O)(=O)C2)c1 (stereo not drawn)	·	–	·	·	·
CCC(C)(C)c1ccc(OCCCC[n+]2cccc(C)c2)c(C(C)(C)CC)c1	–	–	–	87.4	–
O=C(Nc1ccc(OCc2ccccc2Cl)cc1)c1cccnc1	–	67	–	–	–
